Results published in PubChem BioAssay (NCATS).
Results filed as inconclusive are left out. Calls of active or inactive are those of the source. Calls come from the whole dose curve; as a rule, active = well fitted cell-killing curve with a large enough effect; inconclusive = small, poorly fitted or top-dose-only effect, or effect the other way; inactive = no such curve, though single readings can be large or run the other way.

Assay: Quantitative High-Throughput drug screen in 47 multiple myeloma cell lines against the NCATS MIPE library collection: Karpas25_ECACC cell viability assay (AID 1918968; note: nearly all actives have a fitted effect of over 35% in size;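 for viability (% of control): 100% = DMSO only wells and 0% = media only wells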)
Details: Karpas25 myeloma viability, CellTiter-Glo ATP, 48 h; series mostly up to 45.8 µM; viability (% of control): at the top concentration
Summary of the method: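 Primary qHTS used for cherry-picking: cells at 500/well, library compounds for 48 h (37C, 5% CO2), luminescent ATP assay.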
Potency is the fitted concentration of half-maximal effect.

SMILES | Potency | viability (% of control)
CCC1=C[C@@H]2CN(C1)Cc1c([nH]c3ccccc13)[C@@](C(=O)OC)(c1cc3c(cc1OC)N(C)[C@@H]1[C@@](O)(C(=O)OC)[C@H](OC(C)=O)[C@]4(CC)C=CCN5CC[C@]31[C@@H]54)C2 | 0.0187 µM (active) | –
CN[C@H]1CCc2cc(OC)c(OC)c(OC)c2-c2ccc(OC)c(=O)cc21 | 0.0105 µM (active) | –
O=c1c2ccccc2nc2n1CCc1c-2[nH]c2ccccc12 | – | 86.3% (inactive)
Nc1ccn([C@@H]2CS[C@H](CO)O2)c(=O)n1 | 24.1 µM (active) | –
Cn1cc(-c2ccncc2)c(-c2ccc(OCc3ccc4ccccc4n3)cc2)n1 | 1.48 µM (active) | –
Nc1ccc(S(=O)(=O)Nc2ncccn2)cc1 | – | 138% (inactive)
CN(C)CC(C)(C)CNc1nn2c(-c3ccccc3)nnc2cc1C1CCC1 | 16.6 µM (active) | –
CN(C1CCc2c(c3ccccc3n2CC(=O)O)C1)S(=O)(=O)c1ccc(F)cc1 (stereo unspecified) | 2.09 µM (active) | –
O=C(O)CO.[NH2-].[NH2-].[Pt+2] | – | 104% (inactive)
C1Cc2[nH]nc(-c3nn[nH]n3)c2C1 | – | 101% (inactive)
CC(C)c1cc(-c2n[nH]c(=O)n2-c2ccc3c(ccn3C)c2)c(O)cc1O | 0.0209 µM (active) | –
COc1ccc(-n2nc(C(N)=O)c3c2C(=O)N(c2ccc(N4CCCCC4=O)cc2)CC3)cc1 | – | 148% (inactive)
C[C@@H](Oc1cc(-n2cnc3ccc(CN4CCN(C)CC4)cc32)sc1C(N)=O)c1ccccc1C(F)(F)F | 20.9 µM (active) | –
Cc1ccc(S(=O)(=O)Nc2cc(Cl)ccc2C(=O)Nc2nc(-c3ccccc3)cs2)cc1 | 5.26 µM (active) | –
COc1ccc2c(OCc3nnc4ccc(-c5ccccc5)nn34)ccnc2c1 | – | 126% (inactive)
O=C1CCC[C@@H]2[C@H]3CCC[N+]4([O-])CCC[C@@H](CN12)[C@@H]34 (stereo partly specified) | – | 111% (inactive)
Cc1c(NC(=O)OC[C@@H]2COCCN2)cn2ncnc(Nc3ccc4c(cnn4Cc4cccc(F)c4)c3)c12 | 7.43 µM (active) | –
O=C(O)[C@H](Cc1c[nH]c2ccccc12)N1C(=O)c2ccccc2C1=O | – | 103% [at 92.2 µM] (inactive)
Cc1ccc2nc(NC(=O)CSc3nc4c(c(=O)n3-c3ccccc3)SCC4)sc2c1 | 5.26 µM (active) | –
Cc1cc(N2CCOCC2)cc2[nH]c(-c3c(NC[C@@H](O)c4cccc(Cl)c4)cc[nH]c3=O)nc12 | 0.0833 µM (active) | –
CCOC(=O)C1=C(C)NC2=C(C(=O)CC(C)(C)C2)C1c1ccc(-c2ccccc2)cc1 (stereo unspecified) | 20.9 µM (active) | –
